Reference: the supplement of paper PMC10849652
The full data set covers some 7,900 targets. This sample favours those with a hit. About 0.6% of all pairs of compound and target were hits.

Legend:
Test in all cases: log2 fold change, soluble protein after heating vs DMSO (PISA); higher = thermal stabilisation; K562 cells, 10 uM, 30 min; active = over 0.2 and 3.5 SD of the protein, either way, in both replicates (recomputed)
bafetinib = compound: Cc1ccc(NC(=O)c2ccc(CN3CC[C@H](N(C)C)C3)c(C(F)(F)F)c2)cc1Nc1nccc(-c2cncnc2)n1 [bafetinib]
Outline: (§1)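 For each measurement, 10 μM compound was applied for 30 min to K562 cells at 2×10^6 cells/mL. Aliquots were heated for 3 min across 48°C-58°C, pooled, and extracted in PBS with 0.5% NP-40 at 4°C; the supernatant after 21,000xg for 90 min was soluble protein. This was quantified by TMTpro 16plex LC-MS/MS with channel sums equalised, and thermal stability was reported relative to control samples from duplicates, on a log2 fold-change scale.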

[1] = compound: Cc1cccc(CC(=O)N2CCc3c2ccc(-c2cn(C)c4ncnc(N)c24)c3F)n1
Outline: as §1

nilotinib = compound: Cc1cn(-c2cc(NC(=O)c3ccc(C)c(Nc4nccc(-c5cccnc5)n4)c3)cc(C(F)(F)F)c2)cn1 [nilotinib]
Outline: as §1

[2] = compound: Cc1nc(Nc2n[nH]c3c2CN(C(=O)N[C@H](CN(C)C)c2ccccc2)C3(C)C)c2sccc2n1
Outline: as §1

dasatinib = compound: Cc1nc(Nc2ncc(C(=O)Nc3c(C)cccc3Cl)s2)cc(N2CCN(CCO)CC2)n1 [dasatinib]
Outline: as §1

[3] = compound: Cc1ncc(-c2ccnc(Nc3ccc(S(C)(=O)=O)cc3)n2)n1C(C)C
Outline: as §1

[4] = compound: Cn1cc(-c2ccc3c(c2)CCN3C(=O)Cc2cccc(C(F)(F)F)c2)c2c(N)ncnc21
Outline: as §1

[5] = compound: Cn1cc(-c2ccc3nnc(C(F)(F)c4ccc5ncccc5c4)n3n2)cn1
Outline: as §1

tipifarnib = compound: Cn1cncc1[C@@](N)(c1ccc(Cl)cc1)c1ccc2c(c1)c(-c1cccc(Cl)c1)cc(=O)n2C [tipifarnib]
Outline: as §1

mubritinib = compound: FC(F)(F)c1ccc(/C=C/c2nc(COc3ccc(CCCCn4ccnn4)cc3)co2)cc1 [mubritinib]
Outline: as §1

[6] = compound: NC(=O)Nc1cc(-c2cccc(F)c2)sc1C(=O)N[C@H]1CCCNC1
Outline: as §1

[7] = compound: NC(=O)c1cnc(N[C@@H]2CCCC[C@@H]2N)nc1Nc1cccc(-n2nccn2)c1
Outline: as §1

[8] = compound: NC1(c2ccc(-c3nc4ccn5c(=O)[nH]nc5c4cc3-c3ccccc3)cc2)CCC1
Outline: as §1

[9] = compound: NCC(=O)Nc1ccc(-n2nc(C(F)(F)F)cc2-c2ccc3c(ccc4ccccc43)c2)cc1
Outline: as §1

entinostat = compound: Nc1ccccc1NC(=O)c1ccc(CNC(=O)OCc2cccnc2)cc1 [entinostat]
Outline: as §1

vorinostat = compound: O=C(CCCCCCC(=O)Nc1ccccc1)NO [vorinostat]
Outline: as §1

citarinostat = compound: O=C(CCCCCCNC(=O)c1cnc(N(c2ccccc2)c2ccccc2Cl)nc1)NO [citarinostat]
Outline: as §1

silmitasertib = compound: O=C(O)c1ccc2c(c1)nc(Nc1cccc(Cl)c1)c1ccncc12 [silmitasertib]
Outline: as §1

[10] = compound: O=C1NC(=O)C(c2cnc3ccccn23)=C1c1cn2c3c(cc(F)cc13)CN(C(=O)N1CCCCC1)CC2
Outline: as §1

[11] = compound: c1cc(OCCN2CCCCC2)cc(-c2n[nH]c3ccc(-c4nnc[nH]4)cc23)c1
Outline: as §1

Measured: log2 fold change

UBAP2L isoform 5 (UniProt Q14157)
inactive: bafetinib -0.044 | [1] -0.02 | nilotinib -0.003 | [2] -0.015 | dasatinib 0.005 | [3] 0.007 | [4] 0.011 | [5] -0.003 | tipifarnib -0.028 | mubritinib 0.024 | [6] 0.017 | [7] -0.004 | [8] -0.013 | [9] 0.001 | entinostat -0.016 | vorinostat -0.016 | citarinostat 0.013 | silmitasertib -0.007 | [10] -0.029 | [11] 0.023

VTI1B (UniProt Q9UEU0)
inactive: bafetinib -0.064 | [1] -0.177 | nilotinib 0.013 | [2] 0.015 | dasatinib -0.011 | [3] 0.027 | [4] 0 | [5] 0.037 | tipifarnib 0.085 | mubritinib -0.055 | [6] 0.023 | [7] -0.006 | [8] -0.084 | [9] -0.054 | entinostat -0.031 | vorinostat -0.035 | citarinostat -0.001 | silmitasertib 0.114 | [10] 0.054 | [11] -0.03

TXNL1 (UniProt O43396)
Sequence of UniProt O43396 (O43396 whole entry, looked up): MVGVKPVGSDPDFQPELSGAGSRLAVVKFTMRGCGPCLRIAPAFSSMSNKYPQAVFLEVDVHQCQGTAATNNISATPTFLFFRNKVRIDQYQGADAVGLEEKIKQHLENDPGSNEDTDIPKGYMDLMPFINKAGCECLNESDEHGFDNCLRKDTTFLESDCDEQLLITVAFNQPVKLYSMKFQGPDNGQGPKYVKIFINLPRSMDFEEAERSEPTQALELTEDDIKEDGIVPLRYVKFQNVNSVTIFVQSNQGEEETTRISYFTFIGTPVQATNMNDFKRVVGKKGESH
inactive: bafetinib 0.04 | [1] 0.005 | nilotinib -0.035 | [2] -0.006 | dasatinib -0.074 | [3] 0.008 | [4] -0.004 | [5] -0.035 | tipifarnib -0.06 | mubritinib 0.057 | [6] -0.048 | [7] -0.013 | [8] -0.084 | [9] -0.015 | entinostat 0.028 | vorinostat 0.018 | citarinostat 0.087 | silmitasertib 0.074 | [10] -0.004 | [11] -0.03

WBP4 (UniProt O75554)
inactive: bafetinib -0.043 | [1] 0.14 | nilotinib 0.001 | [2] -0.006 | dasatinib 0.014 | [3] -0.023 | [4] 0.037 | [5] 0.047 | tipifarnib 0.023 | mubritinib 0.06 | [7] 0.079 | [8] 0.006 | [9] 0.111 | entinostat 0.058 | vorinostat 0.098 | citarinostat 0.055 | silmitasertib -0.026 | [10] 0 | [11] -0.007
active: [6] 0.28

WDR4 (UniProt P57081)
Sequence of UniProt P57081 (P57081 whole entry, looked up): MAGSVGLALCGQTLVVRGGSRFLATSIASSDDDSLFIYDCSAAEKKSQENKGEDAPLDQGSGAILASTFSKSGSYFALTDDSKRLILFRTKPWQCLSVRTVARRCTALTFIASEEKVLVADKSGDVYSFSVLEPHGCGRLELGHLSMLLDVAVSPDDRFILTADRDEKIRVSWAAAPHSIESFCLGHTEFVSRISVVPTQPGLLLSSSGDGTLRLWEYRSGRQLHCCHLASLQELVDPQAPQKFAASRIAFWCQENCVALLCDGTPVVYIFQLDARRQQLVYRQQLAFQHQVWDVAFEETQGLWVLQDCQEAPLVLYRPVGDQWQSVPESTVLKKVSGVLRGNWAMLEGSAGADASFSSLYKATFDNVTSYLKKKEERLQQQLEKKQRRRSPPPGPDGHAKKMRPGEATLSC
active: bafetinib 0.455
inactive: [1] -0.06 | nilotinib 0.009 | [2] 0.005 | dasatinib -0.013 | [3] -0.003 | [4] 0.068 | [5] -0.061 | tipifarnib -0.132 | mubritinib 0.031 | [6] -0.094 | [7] 0.021 | [8] -0.089 | [9] -0.003 | entinostat -0.04 | vorinostat -0.009 | citarinostat 0.046 | silmitasertib -0.038 | [10] -0.161 | [11] -0.011

WDR41 (UniProt Q9HAD4)
Sequence of UniProt Q9HAD4 (Q9HAD4 whole entry, looked up): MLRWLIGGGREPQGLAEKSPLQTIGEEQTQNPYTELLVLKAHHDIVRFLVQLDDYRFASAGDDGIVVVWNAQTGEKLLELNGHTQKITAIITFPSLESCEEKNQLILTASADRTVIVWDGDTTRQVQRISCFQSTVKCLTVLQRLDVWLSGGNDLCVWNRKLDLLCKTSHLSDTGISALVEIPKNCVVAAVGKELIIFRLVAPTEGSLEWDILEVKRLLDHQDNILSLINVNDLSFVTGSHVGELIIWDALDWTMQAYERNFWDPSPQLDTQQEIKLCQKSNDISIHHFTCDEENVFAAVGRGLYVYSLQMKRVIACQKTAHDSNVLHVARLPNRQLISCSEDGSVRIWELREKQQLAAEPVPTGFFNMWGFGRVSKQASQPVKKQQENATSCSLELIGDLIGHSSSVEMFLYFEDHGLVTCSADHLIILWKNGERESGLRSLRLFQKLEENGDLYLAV
inactive: bafetinib -0.139 | [1] 0.169 | nilotinib 0 | [2] -0.076 | dasatinib -0.082 | [3] -0.017 | [4] 0.012 | [5] -0.003 | tipifarnib 0.023 | mubritinib 0.071 | [6] 0 | [7] -0.005 | [8] -0.173 | [9] -0.005 | entinostat 0.038 | vorinostat 0.091 | citarinostat 0.036 | silmitasertib 0.031 | [10] -0.11 | [11] -0.07

TOM1L1 (UniProt O75674)
Sequence of UniProt O75674 (O75674 whole entry, looked up): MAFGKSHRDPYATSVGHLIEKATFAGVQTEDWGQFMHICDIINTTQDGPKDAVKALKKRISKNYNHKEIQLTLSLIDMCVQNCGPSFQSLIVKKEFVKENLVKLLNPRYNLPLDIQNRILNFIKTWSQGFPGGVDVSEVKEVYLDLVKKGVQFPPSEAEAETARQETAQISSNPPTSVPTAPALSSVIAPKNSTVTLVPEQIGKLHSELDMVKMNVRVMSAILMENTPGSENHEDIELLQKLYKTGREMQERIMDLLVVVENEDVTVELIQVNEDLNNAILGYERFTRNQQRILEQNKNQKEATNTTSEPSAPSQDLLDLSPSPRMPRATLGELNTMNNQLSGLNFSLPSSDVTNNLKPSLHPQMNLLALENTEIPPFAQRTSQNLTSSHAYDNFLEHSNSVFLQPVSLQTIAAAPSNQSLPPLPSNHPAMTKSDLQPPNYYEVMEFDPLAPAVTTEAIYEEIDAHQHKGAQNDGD
active: [1] -0.265
inactive: bafetinib -0.025 | nilotinib -0.003 | [2] -0.069 | dasatinib -0.04 | [3] 0.087 | [4] 0.031 | [5] 0.032 | tipifarnib 0.06 | mubritinib 0.034 | [6] -0.086 | [7] 0.102 | [8] 0.008 | [9] 0.018 | entinostat -0.034 | vorinostat 0.092 | citarinostat -0.074 | silmitasertib 0.021 | [10] 0.008 | [11] -0.041

USP24 (UniProt Q9UPU5)
inactive: bafetinib 0.037 | [1] 0.034 | nilotinib 0.096 | [2] 0.007 | dasatinib -0.098 | [3] 0.09 | [4] 0.144 | [5] 0.105 | tipifarnib -0.072 | mubritinib 0.056 | [6] 0.18 | [7] 0.079 | [8] -0.053 | [9] 0.07 | entinostat -0.095 | vorinostat -0.012 | citarinostat 0.012 | silmitasertib 0.188 | [10] -0.2 | [11] 0.11

TTC38 (UniProt Q5R3I4)
Sequence of UniProt Q5R3I4 (Q5R3I4 whole entry, looked up): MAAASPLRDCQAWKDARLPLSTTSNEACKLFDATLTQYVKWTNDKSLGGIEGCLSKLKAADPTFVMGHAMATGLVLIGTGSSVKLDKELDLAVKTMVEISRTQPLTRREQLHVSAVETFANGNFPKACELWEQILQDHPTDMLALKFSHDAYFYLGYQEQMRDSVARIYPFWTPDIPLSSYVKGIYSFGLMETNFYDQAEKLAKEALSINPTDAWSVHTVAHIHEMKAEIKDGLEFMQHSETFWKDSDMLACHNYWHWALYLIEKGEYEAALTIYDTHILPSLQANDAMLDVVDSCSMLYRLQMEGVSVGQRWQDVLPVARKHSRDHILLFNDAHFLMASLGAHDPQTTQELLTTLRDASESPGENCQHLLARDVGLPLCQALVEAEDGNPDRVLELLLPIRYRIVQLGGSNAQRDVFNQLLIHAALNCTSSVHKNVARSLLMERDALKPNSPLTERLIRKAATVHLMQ
active: vorinostat 0.459
inactive: bafetinib -0.012 | [1] 0.021 | nilotinib 0.038 | [2] 0.034 | dasatinib 0.024 | [3] -0.04 | [4] 0.071 | [5] -0.021 | tipifarnib 0.05 | mubritinib 0.322 | [6] 0.038 | [7] 0.113 | [8] -0.263 | [9] -0.09 | entinostat 0.111 | citarinostat -0.243 | silmitasertib -0.156 | [10] 0.042 | [11] 0.313

TMEM9 (UniProt Q9P0T7)
Sequence of UniProt Q9P0T7 (Q9P0T7 whole entry, looked up): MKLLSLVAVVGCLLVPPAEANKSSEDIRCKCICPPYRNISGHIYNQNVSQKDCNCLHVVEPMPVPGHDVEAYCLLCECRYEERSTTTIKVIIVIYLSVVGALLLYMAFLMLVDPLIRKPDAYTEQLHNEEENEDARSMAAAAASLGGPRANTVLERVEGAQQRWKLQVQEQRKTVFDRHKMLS
inactive: bafetinib 0.028 | [1] -0.048 | nilotinib -0.017 | [2] -0.022 | dasatinib -0.087 | [3] -0.037 | [4] 0.057 | [5] -0.007 | tipifarnib -0.068 | mubritinib 0.025 | [6] -0.008 | [7] 0.047 | [8] -0.113 | [9] 0.063 | entinostat -0.026 | vorinostat -0.053 | citarinostat 0.1 | silmitasertib -0.044 | [10] -0.031 | [11] 0.065

VPS39 (UniProt Q96JC1)
inactive: bafetinib -0.032 | [1] 0.069 | nilotinib -0.019 | [2] -0.068 | dasatinib -0.15 | [3] -0.017 | [4] 0.033 | [5] 0.003 | tipifarnib -0.058 | mubritinib 0.027 | [6] 0.026 | [7] -0.119 | [8] -0.195 | [9] -0.039 | entinostat 0.05 | vorinostat 0.101 | citarinostat 0.01 | silmitasertib -0.004 | [10] 0.055 | [11] -0.042

UBLCP1 (UniProt Q8WVY7)
inactive: bafetinib 0.016 | [1] -0.034 | nilotinib -0.101 | [2] 0.074 | dasatinib -0.063 | [3] 0.116 | [4] -0.052 | [5] 0.006 | tipifarnib -0.072 | mubritinib 0.155 | [6] -0.084 | [7] -0.009 | [8] -0.165 | [9] -0.048 | entinostat 0.122 | vorinostat 0 | citarinostat 0.085 | silmitasertib 0.049 | [10] -0.142 | [11] 0.035

WDR43 (UniProt Q15061)
inactive: bafetinib -0.041 | [1] -0.052 | nilotinib -0.013 | [2] 0.033 | dasatinib 0.015 | [3] 0.102 | [4] -0.022 | [5] 0.013 | tipifarnib 0.005 | mubritinib -0.024 | [6] 0.023 | [7] 0.03 | [8] 0.068 | [9] -0.023 | entinostat -0.029 | vorinostat -0.078 | citarinostat 0.007 | silmitasertib 0.051 | [10] -0.007 | [11] -0.027

UBR2 (UniProt Q8IWV8)
Sequence of UniProt Q8IWV8 (Q8IWV8 whole entry, looked up): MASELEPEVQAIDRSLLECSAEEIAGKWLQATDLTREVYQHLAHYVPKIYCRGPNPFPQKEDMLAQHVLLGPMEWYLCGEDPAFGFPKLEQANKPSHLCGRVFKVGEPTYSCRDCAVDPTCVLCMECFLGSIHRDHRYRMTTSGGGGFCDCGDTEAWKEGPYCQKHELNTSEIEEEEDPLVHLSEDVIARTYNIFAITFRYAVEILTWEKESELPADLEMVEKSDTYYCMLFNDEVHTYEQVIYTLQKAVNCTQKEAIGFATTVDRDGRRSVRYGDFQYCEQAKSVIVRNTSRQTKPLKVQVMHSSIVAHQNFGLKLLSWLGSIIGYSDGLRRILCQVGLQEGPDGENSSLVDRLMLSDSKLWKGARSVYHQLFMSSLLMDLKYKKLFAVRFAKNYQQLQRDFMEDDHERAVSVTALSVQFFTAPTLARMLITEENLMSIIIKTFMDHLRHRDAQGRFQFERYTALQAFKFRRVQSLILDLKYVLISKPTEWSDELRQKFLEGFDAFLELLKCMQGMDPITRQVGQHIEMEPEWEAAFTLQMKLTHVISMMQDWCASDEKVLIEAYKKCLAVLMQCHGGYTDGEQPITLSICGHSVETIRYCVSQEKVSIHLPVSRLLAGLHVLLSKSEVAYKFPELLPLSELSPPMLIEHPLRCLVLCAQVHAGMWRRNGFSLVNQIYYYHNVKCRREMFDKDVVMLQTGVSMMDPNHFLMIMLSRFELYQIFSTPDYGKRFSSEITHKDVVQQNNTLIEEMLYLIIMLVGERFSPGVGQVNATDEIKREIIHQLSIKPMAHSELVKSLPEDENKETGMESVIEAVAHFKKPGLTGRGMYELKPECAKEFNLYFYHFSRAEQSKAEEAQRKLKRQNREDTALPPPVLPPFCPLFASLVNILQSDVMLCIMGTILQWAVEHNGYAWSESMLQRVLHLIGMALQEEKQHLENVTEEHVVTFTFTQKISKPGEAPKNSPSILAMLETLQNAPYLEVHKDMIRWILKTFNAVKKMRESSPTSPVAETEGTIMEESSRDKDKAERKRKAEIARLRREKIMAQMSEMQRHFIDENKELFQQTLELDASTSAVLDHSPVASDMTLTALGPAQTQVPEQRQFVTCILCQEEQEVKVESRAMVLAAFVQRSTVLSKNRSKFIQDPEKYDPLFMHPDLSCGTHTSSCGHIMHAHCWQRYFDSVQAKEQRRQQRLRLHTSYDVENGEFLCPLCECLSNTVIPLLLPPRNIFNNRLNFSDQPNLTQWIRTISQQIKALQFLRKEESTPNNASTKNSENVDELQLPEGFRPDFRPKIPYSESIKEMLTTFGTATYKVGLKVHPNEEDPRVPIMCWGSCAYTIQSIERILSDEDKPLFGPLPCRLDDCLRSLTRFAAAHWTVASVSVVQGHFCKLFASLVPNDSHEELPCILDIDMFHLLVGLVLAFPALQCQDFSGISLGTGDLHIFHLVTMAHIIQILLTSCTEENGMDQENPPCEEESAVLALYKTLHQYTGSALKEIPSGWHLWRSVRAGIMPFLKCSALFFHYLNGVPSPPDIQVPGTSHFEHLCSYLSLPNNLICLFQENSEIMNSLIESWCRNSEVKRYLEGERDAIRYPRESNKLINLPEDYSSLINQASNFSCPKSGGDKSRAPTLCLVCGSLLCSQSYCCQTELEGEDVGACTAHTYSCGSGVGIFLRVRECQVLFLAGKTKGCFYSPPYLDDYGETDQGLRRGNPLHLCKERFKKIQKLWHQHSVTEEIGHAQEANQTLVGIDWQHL
inactive: bafetinib 0.021 | [1] 0.072 | nilotinib 0.02 | [2] 0.01 | dasatinib -0.107 | [3] -0.069 | [4] -0.023 | [5] 0.058 | tipifarnib -0.095 | mubritinib 0.011 | [6] -0.007 | [7] 0.038 | [8] 0.039 | [9] 0.007 | entinostat 0.049 | vorinostat 0.137 | citarinostat 0.05 | silmitasertib 0.061 | [10] 0.044 | [11] -0.14

VPS35L (UniProt Q7Z3J2)
Sequence of UniProt Q7Z3J2 (Q7Z3J2 whole entry, looked up): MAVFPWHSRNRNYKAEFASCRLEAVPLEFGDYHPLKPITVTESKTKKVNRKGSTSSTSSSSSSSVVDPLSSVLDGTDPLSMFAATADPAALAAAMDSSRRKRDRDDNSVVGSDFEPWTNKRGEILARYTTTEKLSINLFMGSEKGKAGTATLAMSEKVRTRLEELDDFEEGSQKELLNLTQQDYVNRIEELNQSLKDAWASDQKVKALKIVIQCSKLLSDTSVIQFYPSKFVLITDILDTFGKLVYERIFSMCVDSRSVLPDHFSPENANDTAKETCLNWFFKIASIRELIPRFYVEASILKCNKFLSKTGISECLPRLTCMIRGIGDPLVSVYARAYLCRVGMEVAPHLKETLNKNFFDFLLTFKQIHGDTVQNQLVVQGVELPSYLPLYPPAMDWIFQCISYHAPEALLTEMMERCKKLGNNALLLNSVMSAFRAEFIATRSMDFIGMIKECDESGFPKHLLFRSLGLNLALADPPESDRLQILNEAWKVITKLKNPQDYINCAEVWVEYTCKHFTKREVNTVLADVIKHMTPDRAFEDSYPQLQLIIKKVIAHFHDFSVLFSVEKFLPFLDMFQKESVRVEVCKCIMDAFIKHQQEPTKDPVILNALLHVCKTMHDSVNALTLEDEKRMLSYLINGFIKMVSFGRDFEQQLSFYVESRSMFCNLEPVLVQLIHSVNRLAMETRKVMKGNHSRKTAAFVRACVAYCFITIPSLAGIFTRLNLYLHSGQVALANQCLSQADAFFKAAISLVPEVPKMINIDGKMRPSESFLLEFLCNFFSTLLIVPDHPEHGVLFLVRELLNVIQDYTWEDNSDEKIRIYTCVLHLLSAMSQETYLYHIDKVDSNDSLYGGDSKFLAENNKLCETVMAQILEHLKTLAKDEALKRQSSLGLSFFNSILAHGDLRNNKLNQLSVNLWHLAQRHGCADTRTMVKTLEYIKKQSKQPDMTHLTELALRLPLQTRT
inactive: bafetinib 0.006 | [1] -0.008 | nilotinib -0.201 | [2] 0.101 | dasatinib -0.056 | [3] -0.123 | [4] -0.152 | [5] 0.009 | tipifarnib -0.002 | mubritinib 0.02 | [6] -0.038 | [7] 0.004 | [8] -0.137 | [9] -0.012 | entinostat 0.006 | vorinostat -0.039 | citarinostat 0.08 | silmitasertib 0.111 | [10] -0.006 | [11] -0.062

UFL1 (UniProt O94874)
inactive: bafetinib 0.032 | [1] 0.018 | nilotinib -0.119 | [2] -0.009 | dasatinib -0.165 | [3] 0.083 | [4] -0.013 | [5] -0.007 | tipifarnib -0.052 | mubritinib 0.062 | [6] -0.06 | [7] -0.013 | [8] -0.107 | [9] -0.066 | entinostat 0.059 | vorinostat 0.074 | citarinostat 0.063 | silmitasertib 0.029 | [10] -0.013 | [11] -0.048
